Experimental findings from PubChem BioAssay (NCATS) are described below.

The nature of assay [1]: HepG2 viability counterscreen (readout 2: ATP content) against the NCATS DSHEA and TCM libraries (AID 1794840). Also: 0% is about no effect. An outline of the steps: (§1)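 HepG2 cells, 1,000/well, attached ~4 h, then exposed ~24 h at 37C to substances. Protease activity read by fluorescence of 25 uM GF-AFC (Ex/Em 380/510 nm) after 30 min; ATP then by CellTiter-Glo luminescence.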
In general terms: The purpose of a counterscreen is to sort out artefacts and off-target activity.

Assay [2] is described as follows: HepG2 viability counterscreen (readout 1: protease activity) against the NCATS DSHEA and TCM libraries (AID 1794841).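 Also: cells exposed to compounds for about 24 h before the protease read; 0% is about no effect.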 The gist of the method:
as §1

Assay [3] has as its target Glutathione peroxidase 1 (Homo sapiens) (UniProt P07203). Briefly: Primary qHTS Assay for Inhibitors of Recombinant Selenoprotein Glutathione Peroxidase 1 (GPX1) (AID 1845191). Also: nearly all actives have a fitted effect of over 65% in size. Also: potency is read from the fitted curve at half-maximal effect. As to activity, negative = inhibition: % is scaled to controls: 0 for no effect and ±100 for the full control effect. An outline of the steps: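 10 nM GPX1 + cpd, 30 min RT; start w/ 1 mM GSH, 0.5 mM cumene hydroperoxide, 0.5 mM NADPH, 100 nM GR, 0.01% BSA; buffer 50 mM Tris-HCl pH 7.5, 2 mM EDTA, 150 mM NaCl; Fl 340/450, 0 & 15 min.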
(In general: In qHTS, concentration-response curves come from the screen itself.)

Assay [4] addresses Phospholipid hydroperoxide glutathione peroxidase GPX4 (Homo sapiens) (UniProt P36969). In words: Primary qHTS Assay for Inhibitors of Recombinant Selenoprotein Glutathione Peroxidase 4 (GPX4) (AID 1845192). Also: nearly all actives have a fitted effect of over 65% in size. An outline of the steps: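 NADPH consumption, followed by fluorescence at 340/450 nm between 0 and 15 min, reports GPX4 activity via coupled glutathione reductase (100 nM). Enzyme 200 nM was pre-exposed to compound 30 min; 0.5 mM cumene hydroperoxide and 1 mM GSH served as substrates.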

For assay [5], the target named is Cytochrome P450 2D6 (Homo sapiens) (UniProt P10635). In words: qHTS for inhibitors of CYP2D6 against the NCATS DSHEA and TCM libraries (AID 1919972). Also: % is scaled to controls: 0 for no effect and ±100 for the full control effect. The gist of the method:
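Steps: enzyme plus luciferin substrate dispensed; test substances pinned; 15 min RT; 1x NADPH regenerating solution added, 30–45 min RT protected from light; detection reagent, 30 min RT; luminescence measured. Minus-enzyme wells as background.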

Assay [6] in a line: KB-3-1 P-gp reporter qHTS against the NCATS DSHEA and TCM libraries (AID 1919975). Also: 0% is about no effect. An outline of the steps:
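Parental KB-3-1 cells, 500 cells/well, in DMEM with 10% FBS, exposed 72 h at 37 C to compounds in concentration-response. Viability read by CellTiter-Glo luminescence after 30 min at room temperature.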

Assay [7] in a line: qHTS Counterscreen for compound interference against the NCATS DSHEA and TCM libraries (AID 1919978).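 Also: compounds preincubated with 1 µM D-luciferin or buffer before detection reagent; % of control where 0% means no effect.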 The conditions noted are these: firefly luciferase detection reagent interference, luminescence. An outline of the steps:
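Firefly luciferase detection reagent was added after compounds (19.5 nM–39.8 uM final) had been incubated 15 min at room temperature with 1 uM D-luciferin or with 100 mM phosphate buffer alone. Luminescence was read after 30 min at room temperature.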

The nature of assay [8]: Dual reporter qHTS for agonist of Pregnane X Receptor (hPXR) against the NCATS DSHEA and TCM libraries: Fluorescence readout (AID 1920058). Also: 0% is about no effect. The gist of the method: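 Measures viability of the PXR reporter HepG2 line by protease-substrate fluorescence (405/540 nm), taken 1 h after CellTiter-Fluor addition. Substances are tested as concentration series over a ~24 h exposure, with rifampicin as agonist control.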

Assay [9] has as its target Nuclear receptor subfamily 1 group I member 2 (Homo sapiens) (UniProt O75469). Briefly: Dual reporter qHTS for antagonist of Pregnane X Receptor (hPXR) against the NCATS DSHEA and TCM libraries: Luminescence Readout (AID 1920060).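 Also: HepG2 cells carrying hPXR luciferase reporter stimulated with rifampicin at 2 µM; 0% is about no effect.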 The gist of the method: (§2)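 hPXR-Luc HepG2 cells exposed 24 h at 37 C to compounds with 2 uM rifampicin in antagonist mode; luciferase luminescence measured by ONE-Glo, with CellTiter-Fluor viability read beforehand.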

Assay [10] in a line: Dual reporter qHTS for antagonist of Pregnane X Receptor (hPXR) against the NCATS DSHEA and TCM libraries: Fluorescence Readout (AID 1920061). Also: 0% is about no effect. An outline of the steps:
as §2

A short description of assay [11]: qHTS drug screen for cell cycle checkpoint inhibitors in PARPi-resistant BRCA-mutant ovarian cancer cell lines. (AID 1963452; calls by dose curve). The conditions noted are these: PEO1/OlaR viability, CellTiter-Glo luminescence, 96 h, stronger effect = lower value. The gist of the method: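 PEO1, PEO4 and PEO1/OlaR ovarian cancer cells, 600 per well, exposed 96 h at 37C to a dilution series. Viability read by CellTiter-Glo luminescence, normalized to DMSO and empty wells; activity summarized as Z-AUC.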

The target in assay [12] is Luciferin 4-monooxygenase (Photinus pyralis) (UniProt P08659). Briefly: Primary firefly luciferase (FLuc) qHTS assay for identification of artifact compounds. (AID 1845220). Also: nearly all actives have a fitted effect of over 60% in size. The conditions noted are these: outcome: dose series up to 54.1 µM. An outline of the steps:
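FLuc 10 nM; luciferin 10 uM; ATP 10 uM; Tris-acetate pH 7.6, Mg-acetate 10 mM; 15 min RT preincubation; 5 min reaction; luminescence.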

For assay [13], the system named is Nanoluciferase (engineered Oplophorus gracilirostris luciferase). Briefly: Primary Nanoluciferase (NLuc) qHTS assay for identification of artifact compounds. (AID 1845222).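 Also: NLuc secreted into diluted conditioned medium of S16 cells; 0% = DMSO and -100% = no enzyme.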 An outline of the steps: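 NLuc from S16 cell medium (1:55) plus test compounds, 15 min, room temperature. Luminescence after Nano-Glo (1:100) addition, 5 min.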
Assay [14] addresses Cytochrome P450 2C19 (Homo sapiens) (UniProt P33261). In words: qHTS for inhibitors of CYP2C19 against the NCATS DSHEA and TCM libraries (AID 1919974).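 Also: luminescence from luciferin released by CYP2C19 oxidation of a pro-luciferin substrate.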 Also: potency is read from the fitted curve at half-maximal effect. The gist of the method:
(§3)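 Light output from converted D-luciferin reports remaining CYP activity. Compounds preincubate with enzyme and substrate for 15 min; NADPH regeneration (1x final) runs the reaction for 30-45 min.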

For assay [15], the target named is Cytochrome P450 1A2 (Homo sapiens) (UniProt P05177). In words: qHTS for inhibitors of CYPIA2 against the NCATS DSHEA and TCM libraries (AID 1919976). Also: potency is read from the fitted curve at half-maximal effect. The gist of the method:
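In this quantitative HTS, inhibition of recombinant human CYP1A2 was measured as loss of luciferin-derived luminescence. Turnover ran 30-45 min at RT after NADPH regeneration solution was added.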

Assay [16] deals with Cytochrome P450 3A4 (Homo sapiens) (UniProt P08684). In words: qHTS for inhibitors of CYP3A4 against the NCATS DSHEA and TCM libraries (AID 1919971).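 Also: % is scaled to controls: 0 for no effect and ±100 for the full control effect; inhibition lowers luminescence from luciferin made by CYP3A4.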 The gist of the method: as §3
Assay [17] is described as follows: qHTS profiling for inhibitors of Plasmodium falciparum proliferation (AID 504749).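 Also: 0% = DMSO vehicle and full inhibition = artemisinin control; nearly all actives have a fitted effect of over 60% in size.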 The conditions noted are these: P. falciparum in erythrocytes, SYBR Green DNA, 72 h. The gist of the method: (§4)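 Three-day growth assay of blood-stage parasites in erythrocytes (0.3% parasitemia, 2.5% hematocrit) at 37 C, 5% CO2, quantified by SYBR Green DNA staining after overnight detergent lysis.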

For assay [18], the system named is 3D7. Described as above. The conditions noted are these: P. falciparum in erythrocytes, SYBR Green DNA, 72 h; series mostly up to 28.7 µM. An outline of the steps: as §4
[19] abbreviates: at 28.7 µM (top of the series), parasite line A.
The mark [20] stands for this setting: at 28.7 µM (top of the series), parasite line B.

Records with an inconclusive call do not appear. Activity calls are given as the source filed them. Unless noted, calls follow the shape of the dose curve; as a rule, active = well fitted curve in the direction sought with a large enough effect; inconclusive = small, poorly fitted or top-dose-only effect, or another doubt; inactive = no such curve, though single readings can be large; an effect the other way counts as inactive or inconclusive.

Cytochrome P450 1A2 (Homo sapiens), sequence (P05177 whole entry, looked up): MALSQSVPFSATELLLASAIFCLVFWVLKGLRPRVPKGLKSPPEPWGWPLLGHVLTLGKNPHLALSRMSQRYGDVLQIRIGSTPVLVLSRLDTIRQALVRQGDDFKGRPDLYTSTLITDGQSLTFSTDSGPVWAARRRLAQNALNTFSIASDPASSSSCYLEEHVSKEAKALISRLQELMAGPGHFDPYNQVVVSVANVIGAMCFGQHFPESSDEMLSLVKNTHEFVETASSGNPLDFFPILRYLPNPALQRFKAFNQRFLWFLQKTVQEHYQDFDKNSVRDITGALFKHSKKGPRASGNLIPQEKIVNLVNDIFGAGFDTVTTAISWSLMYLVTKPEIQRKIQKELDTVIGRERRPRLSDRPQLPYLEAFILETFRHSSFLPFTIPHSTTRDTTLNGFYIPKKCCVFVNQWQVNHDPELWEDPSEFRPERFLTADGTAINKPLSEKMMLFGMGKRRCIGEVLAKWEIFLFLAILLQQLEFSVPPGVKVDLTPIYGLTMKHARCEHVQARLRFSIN
Glutathione peroxidase 1 (Homo sapiens), sequence (P07203 whole entry, looked up): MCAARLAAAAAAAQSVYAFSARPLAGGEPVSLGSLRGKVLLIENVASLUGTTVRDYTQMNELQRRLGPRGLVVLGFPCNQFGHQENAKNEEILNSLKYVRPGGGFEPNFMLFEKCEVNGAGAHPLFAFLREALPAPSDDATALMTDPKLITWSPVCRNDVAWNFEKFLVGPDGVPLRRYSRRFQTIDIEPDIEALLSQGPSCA
Nuclear receptor subfamily 1 group I member 2 (Homo sapiens), sequence (O75469 whole entry, looked up): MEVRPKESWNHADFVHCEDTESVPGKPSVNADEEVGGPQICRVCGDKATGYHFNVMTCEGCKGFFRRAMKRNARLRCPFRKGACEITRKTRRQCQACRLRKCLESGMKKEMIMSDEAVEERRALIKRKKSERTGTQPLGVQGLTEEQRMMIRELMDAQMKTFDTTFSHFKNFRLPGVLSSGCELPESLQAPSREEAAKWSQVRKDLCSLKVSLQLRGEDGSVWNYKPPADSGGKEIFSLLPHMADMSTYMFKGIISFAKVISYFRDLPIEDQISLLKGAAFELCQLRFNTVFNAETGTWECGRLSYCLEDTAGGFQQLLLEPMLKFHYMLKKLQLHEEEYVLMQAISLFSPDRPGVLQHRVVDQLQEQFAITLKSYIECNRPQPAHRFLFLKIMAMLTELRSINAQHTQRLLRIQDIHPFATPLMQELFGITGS
Cytochrome P450 2D6 (Homo sapiens), sequence (P10635 whole entry, looked up): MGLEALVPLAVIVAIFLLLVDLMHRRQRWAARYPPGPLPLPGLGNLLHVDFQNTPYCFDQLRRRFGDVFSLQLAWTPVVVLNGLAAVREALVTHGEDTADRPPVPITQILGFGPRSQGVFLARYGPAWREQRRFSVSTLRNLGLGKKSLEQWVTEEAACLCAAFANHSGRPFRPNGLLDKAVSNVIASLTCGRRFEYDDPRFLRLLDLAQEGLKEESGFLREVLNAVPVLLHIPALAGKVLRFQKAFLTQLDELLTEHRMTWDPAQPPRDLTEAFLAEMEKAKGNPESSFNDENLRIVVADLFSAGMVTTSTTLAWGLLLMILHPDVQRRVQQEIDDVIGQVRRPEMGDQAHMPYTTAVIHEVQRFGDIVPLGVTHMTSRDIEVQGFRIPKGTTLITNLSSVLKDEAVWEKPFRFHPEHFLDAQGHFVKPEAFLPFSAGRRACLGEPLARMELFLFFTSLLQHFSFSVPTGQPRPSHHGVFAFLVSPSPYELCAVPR
Phospholipid hydroperoxide glutathione peroxidase GPX4 (Homo sapiens), sequence (P36969 whole entry, looked up): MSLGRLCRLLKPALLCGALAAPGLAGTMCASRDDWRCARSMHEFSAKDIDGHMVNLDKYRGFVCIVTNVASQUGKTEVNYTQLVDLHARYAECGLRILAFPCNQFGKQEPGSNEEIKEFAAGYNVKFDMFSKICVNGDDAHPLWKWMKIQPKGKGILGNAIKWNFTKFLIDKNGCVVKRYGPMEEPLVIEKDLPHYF
Cytochrome P450 2C19 (Homo sapiens), sequence (P33261 whole entry, looked up): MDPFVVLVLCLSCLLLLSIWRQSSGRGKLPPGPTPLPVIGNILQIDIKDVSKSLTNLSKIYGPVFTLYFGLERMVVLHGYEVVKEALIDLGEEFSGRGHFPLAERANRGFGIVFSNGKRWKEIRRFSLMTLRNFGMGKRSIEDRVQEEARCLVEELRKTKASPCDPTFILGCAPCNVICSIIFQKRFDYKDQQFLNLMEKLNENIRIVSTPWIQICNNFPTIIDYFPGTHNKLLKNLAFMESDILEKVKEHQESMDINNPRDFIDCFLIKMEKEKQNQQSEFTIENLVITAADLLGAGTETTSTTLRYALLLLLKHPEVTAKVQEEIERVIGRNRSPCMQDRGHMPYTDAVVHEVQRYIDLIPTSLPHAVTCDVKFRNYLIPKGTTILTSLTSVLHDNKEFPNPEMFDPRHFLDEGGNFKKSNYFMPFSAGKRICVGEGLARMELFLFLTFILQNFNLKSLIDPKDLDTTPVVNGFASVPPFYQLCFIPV
Cytochrome P450 3A4 (Homo sapiens), sequence (P08684 whole entry, looked up): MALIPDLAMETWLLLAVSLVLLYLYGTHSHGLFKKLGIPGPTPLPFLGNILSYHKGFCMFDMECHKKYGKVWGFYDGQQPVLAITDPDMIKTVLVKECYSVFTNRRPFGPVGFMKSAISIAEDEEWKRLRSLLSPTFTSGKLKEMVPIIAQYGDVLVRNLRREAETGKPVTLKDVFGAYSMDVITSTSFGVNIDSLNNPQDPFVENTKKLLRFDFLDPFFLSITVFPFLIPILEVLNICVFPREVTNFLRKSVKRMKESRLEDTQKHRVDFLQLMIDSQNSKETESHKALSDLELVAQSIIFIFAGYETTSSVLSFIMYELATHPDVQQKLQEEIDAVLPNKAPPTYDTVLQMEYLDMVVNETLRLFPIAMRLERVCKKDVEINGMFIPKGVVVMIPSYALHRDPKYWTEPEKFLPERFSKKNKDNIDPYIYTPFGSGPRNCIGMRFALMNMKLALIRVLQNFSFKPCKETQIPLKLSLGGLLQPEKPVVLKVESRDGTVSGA

As for `Oc1ccc(/C=C/c2cc(O)cc(O)c2)cc1`, the result in [1], in assay [2], in assay [5], in assay [6], in assay [8] and in assay [9] was inactive. Moreover, the molecule was classed as inactive in assay [10]. Further, the Potency result in assay [3] and in assay [4] was “inactive” in each case. In addition, the max response in [7] was -1.38% (inactive). Besides, the Z-AUC is 0.778 (inactive) in assay [11], 1.04 in [11] (measured here: PEO1 parental Z-AUC) and 0.679 in assay [11] (measured here: PEO4 Z-AUC).

`C=C[C@]1(C)C[C@@H](OC(=O)CSCCN(CC)CC)[C@]2(C)[C@H](C)CC[C@]3(CCC(=O)[C@H]32)[C@@H](C)[C@@H]1O`: the Potency result in assay [3] and in assay [4] was “inactive” throughout.

For `C=C1CC[C@H](O)CC1=C/C=C1\CCC[C@]2(C)[C@@H]([C@H](C)/C=C/[C@H](C)C(C)C)CC[C@@H]12`, the molecule was classed as inactive in [1], in assay [2], in assay [12], in assay [13], in [6] and in assay [8]. The call in assay [9] and in assay [10] was inactive. The Potency result in [3], in [4] and in assay [15] was “inactive” each time. Further, the Potency in assay [14] was 12.6 µM (active). Further, in assay [7], the max response was -0.883% (inactive).

As for `Cc1ncc(C[n+]2csc(CCO)c2C)c(N)n1`, the molecule was classed as inactive in [1], in assay [2], in assay [16], in assay [5], in assay [6] and in assay [8]. Further, the molecule was called inactive in assay [10]. In addition, the Potency entry in assay [3], in assay [4] and in assay [18] was “inactive” each time. In [7], the max response is -0.256% (inactive). Also, the activity, negative = inhibition was 5.7% (inactive) in assay [17] (at 12.8 µM (top of the series), parasite line A) and 7.59% (inactive) in assay [17] (at 12.8 µM (top of the series), parasite line B).

`CCOC(=O)[C@H](CS)NCCN[C@@H](CS)C(=O)OCC`: the Potency in [3] was 22.7 µM (active).

For `Oc1cccc(O)c1O`, the molecule was classed as inactive in [1], in [2], in assay [6], in [8], in [9] and in [10]. The Potency entry in assay [14] and in assay [15] was “inactive” each time. Moreover, the max response in assay [7] is -3.78% (inactive). The results for the activity, negative = inhibition in assay [17] (setting [19]) and in assay [17] (setting [20]) were -26.1% (inactive) and -8.69% (inactive), respectively.

As for `CC(=O)Nc1c(I)c(C(=O)N[C@H]2C(O)O[C@H](CO)[C@@H](O)[C@@H]2O)c(I)c(N(C)C(C)=O)c1I` (some centres undefined), the Potency result in assay [3] and in assay [4] was “inactive” each time.

For the molecule `Cc1cc(O)c2c(c1)O[C@@]1(C)CC[C@H]3C(C)(C)CCCC34CO[C@@H]2[C@H]41` (some centres undefined), the Potency result in [3] was “inactive”.

In the case of `CC1=CCC2CC1C2(C)C` (centres undefined), the molecule was classed as inactive in assay [1], in assay [2], in assay [16], in assay [5], in assay [6] and in assay [8]. Also, the molecule was classed as inactive in [9] and in assay [10]. The Potency in assay [15] was 3.55 µM (active). Moreover, the max response in assay [7] is 3.27% (inactive). Further, the activity, negative = inhibition is 10.5% (inactive) in assay [17] (setting [19]) and 12.9% (inactive) in assay [17] (setting [20]). The Potency entry in [18] was “inactive”.
